# Assay results published in the OligoGym collection.
# Columns and labels:
# Assay in all cases: pooled miR-30 sensor sort-seq; sequence = guide strand
# Details in all cases: shRNA
# FAM73A = molecular target: FAM73A
# FAN1 = molecular target: FAN1
# FBXL3 = molecular target: FBXL3
# FCF1 = molecular target: FCF1
# FGF23 = molecular target: FGF23
# FIZ1 = molecular target: FIZ1
# FNBP1L = molecular target: FNBP1L
# FPGS = molecular target: FPGS
# FXN = molecular target: FXN
# FUT7 = molecular target: FUT7
# FTL = molecular target: FTL
# Note: reference of the scale not given here.
sequence,measurement,setting,value
TTTAATATCATCTTCATCTGCT,sensor-assay potency score (higher = more potent),FAM73A,0.76
TTGCTGATTGATAAGCTTCTAC,sensor-assay potency score (higher = more potent),FAN1,-0.452
TTCCTTGCTGCTGTCCACCTTG,sensor-assay potency score (higher = more potent),FBXL3,-0.442
TTTAATAATCTGTTTGATCAGC,sensor-assay potency score (higher = more potent),FBXL3,-0.685
TTGGGGAACTTCTCTTTCCTTT,sensor-assay potency score (higher = more potent),FCF1,-0.569
TGGATCTGCAGGTGGTAGCTGT,sensor-assay potency score (higher = more potent),FGF23,-0.923
TTGAAGTCGCGCTCGCAGCGCG,sensor-assay potency score (higher = more potent),FIZ1,-0.792
TTGTAGTTGCTTGTAAATCTGA,sensor-assay potency score (higher = more potent),FNBP1L,-0.235
TTGGTGAAGAGCTCAGGACTGA,sensor-assay potency score (higher = more potent),FPGS,-0.348
TTAAAAATCAGAACTTGGGGGC,sensor-assay potency score (higher = more potent),FXN,0.521
TATCGGCTCTCATTCATGCCAG,sensor-assay potency score (higher = more potent),FUT7,-0.795
TGTCGCTGGGCAGCTCTGGGGG,sensor-assay potency score (higher = more potent),FUT7,-1.3
TCTCCGTAATGTAGTCGCGGTG,sensor-assay potency score (higher = more potent),FUT7,-1.48
TTGGCACTCAGGTGGCAGCGGG,sensor-assay potency score (higher = more potent),FUT7,-1.03
TTGTTGATCACATAGGTTCCTA,sensor-assay potency score (higher = more potent),FXN,0.0276
TCGGTGAACAGTCGCACGCGGA,sensor-assay potency score (higher = more potent),FUT7,-1.48
ATAGGGCACAAAGATGTCCGAG,sensor-assay potency score (higher = more potent),FUT7,-0.929
TCCTCATAGACTTGGCTGCGGG,sensor-assay potency score (higher = more potent),FUT7,-1.76
ATTCATCAAATAGACACTCTGC,sensor-assay potency score (higher = more potent),FXN,0.393
TAAGGCTTTAGTGAGCTCTGCG,sensor-assay potency score (higher = more potent),FXN,0.283
TCTGCTAGTCTTTCATAGGTGG,sensor-assay potency score (higher = more potent),FXN,0.437
TTGACAGTTAAGACACCACTCC,sensor-assay potency score (higher = more potent),FXN,-0.462
TCAAAGGACAGGTAGAAGCGGT,sensor-assay potency score (higher = more potent),FUT7,0.117
AAAGGAGACATCATAGTCCTCA,sensor-assay potency score (higher = more potent),FXN,0.0111
TTTCTCCGTAATGTAGTCGCGG,sensor-assay potency score (higher = more potent),FUT7,-0.338
TAATGTAGTCGCGGTGCTGAGA,sensor-assay potency score (higher = more potent),FUT7,-0.815
TTTCATAGGTGGTCTCATCTAG,sensor-assay potency score (higher = more potent),FXN,-0.00192
TTTTGACATTCCAAATCTGGTT,sensor-assay potency score (higher = more potent),FXN,-0.929
AAAGATGTCCGAGTCGCGCCGG,sensor-assay potency score (higher = more potent),FUT7,-0.517
TGATAAGCTTCACTTCCTCATC,sensor-assay potency score (higher = more potent),FTL,-1.37
TCATCCACATGCACGAAGGCGT,sensor-assay potency score (higher = more potent),FUT7,-0.506
ATAACGCTTAGGTCCACTGGAT,sensor-assay potency score (higher = more potent),FXN,-1.03
AAAGTCATCCACATGCACGAAG,sensor-assay potency score (higher = more potent),FUT7,-0.891
TCACAGATGGCACAGAAACGTT,sensor-assay potency score (higher = more potent),FUT7,-1.59
TTGGTATCGGCTCTCATTCATG,sensor-assay potency score (higher = more potent),FUT7,-1.57
TTGATTTCGACACCCAGCCCTT,sensor-assay potency score (higher = more potent),FUT7,-1.26
TCTGCTAAAGAGTCCAGCGTTT,sensor-assay potency score (higher = more potent),FXN,-0.618
AACAGTCGCACGCGGAGCCTGT,sensor-assay potency score (higher = more potent),FUT7,-1.06
TTGTTTGGCGTCTGCTTGTTGA,sensor-assay potency score (higher = more potent),FXN,-0.937
TAGGGCACAAAGATGTCCGAGT,sensor-assay potency score (higher = more potent),FUT7,-0.24
TTGCGCCAGAATTTCTCCGTAA,sensor-assay potency score (higher = more potent),FUT7,-0.526
TAGCGGTCACAGATGGCACAGA,sensor-assay potency score (higher = more potent),FUT7,-0.787
